Screening data as filed in PubChem.
Hits are enriched below; roughly 11% of the tested compounds scored in any of these assays.
G9a inh: G9a (human) methyltransferase inhibition | Q96KQ7 | G9a H3K9 monomethylation, AlphaScreen, 2 h | Potency, µM (highest dose often 102 µM), inactives show at the top dose activity, negative = inhibition, actives largely listed as inhibitors | hit rate 8.8% among 350,000 | AID 504332; also: potency is read from the fitted curve at half-maximal effect; nearly all actives have a fitted effect of over 75% in size
Target sequence (Q96KQ7 913-1193 limits assumed): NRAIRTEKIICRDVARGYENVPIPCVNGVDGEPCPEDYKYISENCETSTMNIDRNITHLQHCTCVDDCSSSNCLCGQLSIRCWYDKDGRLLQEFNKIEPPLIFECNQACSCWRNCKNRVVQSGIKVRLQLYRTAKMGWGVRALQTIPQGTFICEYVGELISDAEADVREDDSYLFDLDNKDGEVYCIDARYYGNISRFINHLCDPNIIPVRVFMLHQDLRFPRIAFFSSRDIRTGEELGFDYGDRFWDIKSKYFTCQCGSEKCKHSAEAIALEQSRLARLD
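Step 1: enzyme (final 20 nM) with compound, 15 min RT. Step 2: substrate peptide 500 nM and SAM 20 uM, 2 h RT. Step 3: anti-H3K9me1 antibody and AlphaScreen beads, 10 min, then plate read.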
Tau fluor counter: counter-screen for tau fibril formation inhibitors. hit rate 0.93% among 280,000. AID 1463. Potency, µM (top dose mostly 57.7 µM), for inactives: top-dose activity change, negative = decrease. tau K18 P301L Alexa594 fluorescence, heparin fibrillization; also: potency is read from the fitted curve at half-maximal effect; nearly all actives have a fitted effect of over 55% in size
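Human K18 P301L tau (15 uM unlabeled plus 0.24 uM Alexa 594-labeled, final) in 100 mM sodium acetate pH 7 was mixed with compound and 20 uM heparin and incubated 6 hr at 37 C.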
Tau fibril ThT: tau fibrillization inhibition (ThT binding) | P10636 | recombinant tau K18 P301L (four-repeat tau fragment), heparin-induced fibrillization, ThT fluorescence | Potency, µM (doses to about 57.4 µM), inactives show at the top dose activity, negative = inhibition, most hits filed as inhibitors | hit rate 2.1% among 270,000 | AID 1460; also: potency is read from the fitted curve at half-maximal effect; nearly all actives have a fitted effect of over 55% in size
Target sequence (P10636 561-689 P618L limits assumed): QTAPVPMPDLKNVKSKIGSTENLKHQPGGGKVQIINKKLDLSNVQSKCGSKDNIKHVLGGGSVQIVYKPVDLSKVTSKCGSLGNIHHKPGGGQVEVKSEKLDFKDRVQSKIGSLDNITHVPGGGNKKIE
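In this qHTS, human K18 P301L tau is incubated with compound and heparin for 6 hr at 37 C, and Thioflavin T fluorescence then reports fibril load.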
Sfp PPTase inh: blocks B. subtilis Sfp PPTase activity. Q9F4F7. Biochemical Sfp PPTase activity, qHTS. Potency, µM, without a hit: largest response in the series, negative = inhibition, most hits filed as inhibitors. hit rate 3.5% among 310,000;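 also: the enzyme is Sfp with the accession as filed and its product quenches rhodamine fluorescence; potency is read from the fitted curve at half-maximal effect; 0% = enzyme reaction without inhibitor and -100% = no enzyme wells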
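Step 1, compound plus 15 nM Sfp-PPTase, 15 min, room temperature. Step 2, add rhodamine-CoA (5 uM) and BHQ-2-YbbR (12.5 uM). Step 3, read 525/598 nm fluorescence at 0 and 30 min.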
Tau fibril FP: inhibitors of human tau fibril formation; K18 P301L tau heparin fibrillization, Alexa594 FP, 6 h; P10636; Potency, µM (top dose mostly 57.7 µM), for the others: top-dose activity, negative = inhibition, hits mostly inhibitors; hit rate 0.39% among 280,000; AID 1468; also: potency is read from the fitted curve at half-maximal effect; nearly all actives have a fitted effect of over 55% in size
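Read-out: fluorescence polarization of Alexa 594-labeled tau (0.24 uM), 555 nm excitation, 632 nm emission. Mixtures held 15 uM unlabeled K18 P301L, compound and 20 uM heparin, pH 7 acetate buffer, incubated 6 hr at 37 C.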
Coupling enz: coupling enzyme interference in Giardia aldolase counter-screen; activity change, negative = inhibition, % at 58.2 µM, hits read low; coupling enzyme system counterscreen, AmpLite Red fluorescence; AID 2472; hit rate 0.67% among 290,000; in the data active = activity change below about -30%
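Counterscreen of the coupled detection system alone, without aldolase: glyceraldehyde-3-phosphate coupling enzymes plus AmpLite Red readout. Compounds at 57.5 uM final, 10 min RT preincubation, 20 min RT reaction, fluorescence 525/598 nm.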
* = called active by the depositor; ? = inconclusive; · = no result given; [ ] = dose if it differs, or a comment. Unless noted, calls follow the shape of the dose curve; as a rule, active = well fitted curve in the direction sought with a large enough effect; inconclusive = small, poorly fitted or top-dose-only effect, or another doubt; inactive = no such curve, though single readings can be large; an effect the other way counts as inactive or inconclusive. Unless noted, % is scaled to controls: 0 for no effect and ±100 for the full control effect.

SMILES | G9a inh | Tau fluor counter | Tau fibril ThT | Sfp PPTase inh | Tau fibril FP | Coupling enz
CCNC(=S)/N=C(/Nc1ccccc1)Nc1nc(C)cc(C)n1 | · | -27.6% | -17.9% | 4.47µM* | 6.5% | 0.2
COc1ccc(OC)c(-n2c(-c3ccccc3)n[nH]c2=S)c1 | ? | -5.4% | -7.1% | -10.4% | 0.4% | 2.1
COc1ccc(CCN2C(=O)CC(Nc3ccc(N4CCOCC4)cc3)C2=O)cc1OC (stereo not given) | 14.1µM* | -13.2% | 12.6µM* | -2.7% | 4.7% | 4.1
O=C(NCc1ccc2c(c1)CCN2C(=O)c1ccc(F)cc1)c1ccco1 | -0.5%[59 µM] | 11.8% | 10.4% | · | 6.5% | ·
CCCCCN1C(C(=O)c2ccccc2)=C(NC(=O)c2ccc(OC)cc2)c2ccccc2S1(=O)=O | -40.5%[59 µM] | -28.8% | -7.1% | · | -9.0% | ·
COc1ccc(N2C(=O)CC2(C#N)c2ccc(OCc3ccccc3)cc2)cc1 (stereo not given) | -6.8%[59 µM] | -4.4% | -6.3% | 14.0% | 10.7% | 0.7
COC(=O)CSc1nc2c(c(-c3ccco3)c1C#N)CCCC2 | 2.24µM* | -21.7% | ? | 35.5µM* | -2.1% | -13.0
CCOC(=O)C1CCN(C(=O)Cn2ncc3c4ccccc4n(Cc4ccccc4F)c3c2=O)CC1 | -0.2%[59 µM] | 1.0% | 0.0% | · | -2.0% | ·
Cc1cc(C)c(NC(=O)Cn2c(=O)n(-c3ccc(F)cc3)c(=O)c3c(C)c(C(=O)N(C)C)sc32)c(C)c1 | 0.0%[59 µM] | 1.3% | 5.2% | · | 1.0% | ·
O=C1/C(=C/C=C/c2ccco2)SC(=S)N1NS(=O)(=O)c1ccccc1 | 3.16µM* | ? | · | 12.6µM* | 15.8µM* | -5.1
O=C(NCc1ccco1)C1CCN(Cc2ccc(F)cc2)CC1 | 31.6µM* | -8.9% | -8.0% | 1.1% | 3.5% | 2.5
CCn1c(C)cc(/C=C2\SC(=O)N(CC(=O)Nc3ccc(C)c(C)c3)C2=O)c1C | 17.6% | -28.8% | -5.7% | ? | 1.1% | 2.8
O=C(NCc1ccc2c(c1)OCO2)c1ccc2c(c1)OCO2 | 39.5%[12.7 µM] | -11.8% | -5.2% | -7.9% | -6.2% | -6.9
O=[N+]([O-])c1ccc(S(=O)(=O)Nc2ccc(-c3csc(-c4ccccc4)n3)cc2)cc1 | ? | 8.91µM*[quencher] | ? | 15.0% | -7.4% | -1.5
CC1CCc2cc(F)ccc2N1C(=O)c1cccnc1 (stereo not given) | · | · | · | -0.3% | · | -1.4
CC(=O)c1ccc(NC(=O)CN2C(=O)/C(=C/C=C/c3ccccc3)SC2=S)cc1 | ? | ? | ? | -9.7% | 0.7% | 2.9
CCCN(CCC)CCCNC(=O)c1cc2c(=O)oc3ccc(C)cc3c2s1 | -2.2%[59 µM] | -3.7% | 8.5% | · | -2.1% | ·
CC(C)c1noc(-c2ccccc2OCC(=O)Nc2ccccc2[N+](=O)[O-])n1 | 10µM* | ? | ? | · | 3.5% | ·
O=C(NCC1CCCO1)/C(=C\c1ccccc1F)NC(=O)c1ccccc1 (stereo not given) | 9.1% | · | · | 10.7% | · | 0.6
Cc1cccc(C)c1-n1c(C)nn(-c2ncc(C(F)(F)F)cc2Cl)c1=O | -10.2% | -1.3% | 2.7% | 6.9% | 1.8% | -3.0
CN1CCN(C2=NC(=O)/C(=C/c3ccccc3OS(=O)(=O)c3ccccc3)S2)CC1 | 44.7µM* | -1.0% | -1.7% | 20µM* | -0.9% | 1.1
C=CC1=C2C=C(C3CC3)N(CC3CC3)C=C2C(=O)C(C)(OC(=O)c2ccco2)C1=O (stereo not given) | · | -3.3%[11.6 µM] | -15.5%[11.5 µM] | -6.8% | -1.3%[11.6 µM] | -30.5*
Cc1ccc2nsnc2c1S(=O)(=O)Nc1cccc2nsnc12 | 44.7µM* | -13.9% | ? | -9.1% | -1.3% | -34.0*
Oc1cccc2ccc[n+](CC(O)Cn3c4ccccc4c4ccccc43)c12 (stereo not given) | 7.94µM* | ? | ? | -28.5% | 13.8% | -1.5
C=CCc1cc(OC)ccc1OCCN1CC(C)OC(C)C1 (stereo not given) | 7.08µM* | · | · | 56.2µM* | · | 3.5
CCOC(=O)CC1=C(C(=O)OCC)C(c2cc(OC)c(OC)cc2OC)C(C#N)=C(N)O1 (stereo not given) | 8.7%[12.7 µM] | -13.1% | -20.5% | 24.3% | -3.5% | -5.8
